# An excerpt weighted towards active compounds, which were near 6% of everything screened.
# Tau fibril FP: blocks human tau fibril formation measured by polarization. P10636. K18 P301L tau heparin fibrillization, Alexa594 FP, 6 h. Potency, µM (doses to about 57.7 µM), for the others: at the top dose activity, negative = inhibition, hits mostly inhibitors. actives 0.39% (n = 280,000). AID 1468; further: nearly all actives have a fitted effect of over 55% in size
# Target sequence (P10636 561-689 P618L limits assumed): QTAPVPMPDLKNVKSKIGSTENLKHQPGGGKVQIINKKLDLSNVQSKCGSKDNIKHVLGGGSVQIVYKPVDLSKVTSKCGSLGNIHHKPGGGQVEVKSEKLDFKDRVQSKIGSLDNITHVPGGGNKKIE
#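 Steps: dispense K18 P301L tau (15 uM plus 0.24 uM Alexa 594 tracer, final) in pH 7 sodium acetate; add compound; add heparin (20 uM final); incubate 6 hr, 37 C; add ThT (30 uM final); after 1 hr ambient, read FP.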
# Tau ThT inhib: inhibitors of human tau fibril formation, thioflavin T binding. recombinant tau K18 P301L, heparin-induced fibrillization, ThT fluorescence. Potency, µM (titrated, usually from 57.4 µM), for inactives: top-dose activity, negative = inhibition, most hits filed as inhibitors. actives 2.1% (n = 270,000). AID 1460; further: nearly all actives have a fitted effect of over 55% in size
#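 Fibril formation assay: tau K18 P301L at 15 uM with trace Alexa 594 label, heparin inducer 20 uM, pH 7 sodium acetate buffer, 37 C for 6 hr; endpoint ThT signal.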
# Tau fluor cs: counter-screen for tau fibril formation inhibitors; tau K18 P301L Alexa594 fluorescence, heparin fibrillization; Potency, µM (titrated, usually from 57.7 µM), inactives show at the top dose activity change, negative = decrease; actives 0.93% (n = 280,000); further: nearly all actives have a fitted effect of over 55% in size
#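 Human tau K18 P301L (15 uM unlabeled, 0.24 uM Alexa 594-labeled) in 100 mM sodium acetate pH 7 with 20 uM heparin, 6 hr at 37 C. ThT 30 uM added, 1 hr ambient; Alexa 594 FP and total fluorescence read at 555/632 nm.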
# Sfp inh: inhibitors of Bacillus subtilis Sfp phosphopantetheinyl transferase | Potency, µM, without a hit: largest response in the series, negative = inhibition, usual class: inhibitors | Q9F4F7 | Biochemical Sfp PPTase activity, qHTS | actives 3.5% (n = 310,000);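 further: the enzyme is Sfp with the accession as filed and its product quenches rhodamine fluorescence; 0% = enzyme reaction without inhibitor and -100% = no enzyme wells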
#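 Buffer: 50 mM Hepes-Na pH 7.6, 10 mM MgCl2, 0.01% Nonidet P-40, 0.01% BSA. Enzyme 15 nM, pre-exposed to compound 15 min; substrates then added and fluorescence change tracked over 30 min.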
# VDR inhibitor: blocks the human vitamin D receptor | Potency, µM, inactives show max response, negative = inhibition, most hits filed as inhibitors | actives 0.93% (n = 400,000) | VDR-SRC2-3 peptide fluorescence polarization, 2 h | P11473
# Target sequence (P11473 whole entry, looked up): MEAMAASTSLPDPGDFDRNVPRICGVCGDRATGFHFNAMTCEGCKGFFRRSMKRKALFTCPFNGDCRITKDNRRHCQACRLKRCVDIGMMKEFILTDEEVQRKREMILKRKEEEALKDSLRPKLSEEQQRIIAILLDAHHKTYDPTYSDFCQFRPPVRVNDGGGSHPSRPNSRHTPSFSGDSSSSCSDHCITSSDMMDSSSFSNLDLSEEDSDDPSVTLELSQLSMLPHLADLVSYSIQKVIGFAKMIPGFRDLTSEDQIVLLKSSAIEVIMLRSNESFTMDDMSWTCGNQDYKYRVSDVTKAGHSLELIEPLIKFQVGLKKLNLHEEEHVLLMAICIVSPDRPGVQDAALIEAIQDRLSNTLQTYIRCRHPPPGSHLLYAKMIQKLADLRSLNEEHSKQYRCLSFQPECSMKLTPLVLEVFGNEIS
#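 Measured by FP: displacement of SRC2-3 coactivator peptide from VDR by library compounds, following a two-hour ambient incubation.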
# PLK1 PBD block: blocks phosphopeptide binding to human PLK1 polo-box domain; P53350; Plk1 PBD binding of FITC phosphopeptide, fluorescence polarization; Potency, µM, for inactives: max response, negative = inhibition, most hits filed as inhibitors; actives 2.8% (n = 360,000); AID 720504; further: series mostly up to about 57 µM; nearly all actives have a fitted effect of over 65% in size
# * = called active by the depositor; ? = inconclusive; . = no result shown; ! = not active in a repeat; [ ] = another dose, or the depositor's remark. The call rests on the fitted dose curve; in most records, active means well fitted curve in the direction sought with a large enough effect; inconclusive means small, poorly fitted or top-dose-only effect, or another doubt; inactive means no such curve, though single readings can be large; an effect the other way counts as inactive or inconclusive. Unless noted, on the % scale 0 is the no-effect control and ±100 the full control effect; potency means the concentration at half of the fitted maximal effect.
SMILES,Tau fibril FP,Tau ThT inhib,Tau fluor cs,Sfp inh,VDR inhibitor,PLK1 PBD block
Cc1ccc(/C=C2\C(=O)NC(=O)N(CCc3ccc(F)cc3)C2=O)s1,-9.7%,?,-18.9%,-11.1%,?,0.267µM*
Cc1ccc(/C=C2/C(=O)NC(=O)N(CC3CCCO3)C2=O)s1 (stereo not drawn),-4.8%,?,-2.7%,?,?,5.97µM*
CN1C(=O)C(Cc2ccccc2)C(=O)N(C)C1=O,.,.,.,.,-8.4%,?
O=C1NC(=O)C(=Cc2ccc(OCCOc3ccc([N+](=O)[O-])cc3)cc2)C(=O)N1,-16.3%,?,-17.3%,50.1µM*,50.1µM*,2.67µM*
COC(=O)CSc1n[nH]c(=S)s1,-5.8%,-1.4%,-2.0%,?,-2.1%,18.9µM*
CC[C@]1(O)CC[C@H]2[C@@H]3CCC4=CCCC[C@@H]4[C@H]3CC[C@@]21C,.,.,.,6.6%,-19.6%,.
Cc1cc(C=C2C(=O)NC(=S)NC2=O)c(C)n1C1CCCC1,-13.0%,15.8µM*,-22.3%,39.8µM*,-20.6%,?
COC(=O)/C(C)=C\CC12OC(C)(C)C3CC(C=C4C(=O)c5c(OC)c6c(c(CC=C(C)C)c5OC431)OC(C)(CCC=C(C)C)C=C6)C2=O (stereo not drawn),?,28.2µM*,-21.6%,?,2µM*,.
C=CCN1C(=O)/C(=C\c2ccc(N3CCOCC3)o2)C(=O)NC1=S,-6.0%,?,0.0%,56.2µM*,-20.2%,75.4%
c1ccc2c(CCN3CCCCC3)c[nH]c2c1,.,.,.,.,.,-29.1%
N[C@@H](CSCCCO)C(=O)O,.,.,.,50.1µM*,-25.9%,.
Cc1ccc(N2C(=O)CC(=O)NC2=O)cc1,-12.7%,?,-13.5%,-15.7%,-8.5%,-9.6%
CCS(=O)CCSP(=O)(OC)OC (stereo not drawn),-18.3%,?,-11.5%,-2.1%,?,.
COc1ccc(OC)c([C@H](O)[C@H](C)N)c1,.,.,.,28.5%,5.8%,.
Cc1ccc(NC(=O)Cn2c(=O)oc3ccccc32)cc1C,-13.1%,1.0%,-3.2%,-3.1%,?,21.2µM*
C#CCOC(C(=O)OCCN(C)C)(c1ccccc1)c1ccccc1,.,.,.,14.5%,14.6%,.
Nc1ccc(N)cc1,?,14.1µM*,?,-26.6%,?,.
C[C@H](NC(=O)[C@@H](N)Cc1ccc(O)cc1)C(=O)NCC(=O)N(C)[C@@H](Cc1ccccc1)C(=O)NCCO,-9.7%,-1.6%,-11.3%,4.6%,-1.6%,.
CC(C)c1ccc(N2C(=O)NC(=O)/C(=C/c3cnc(-c4ccccc4)nc3)C2=O)cc1,?,15.8µM*,-23.4%,56.2µM*,35.5µM*,11.9µM*
Cc1ccc(S(=O)(=O)Oc2ccccc2C=C2C(=O)N(C)C(=O)N(C)C2=O)cc1,.,.,.,79.4µM*,?,6.7µM*
CCc1nc(SC)ncc1C(=O)Nc1ccc(Cl)cc1C(=O)c1ccccc1,-11.1%,-1.4%,-6.2%,.,0.2%,.
CC(C)N1CCN(Cc2cccc([N+](=O)[O-])c2)CC1,-2.5%,-5.8%,-6.9%,79.4µM*,2.3%,-7.5%
N=C1/C(=C/c2ccc(OC(=O)c3ccco3)cc2)C(=O)N=C2SC=CN12,2.4%,?,-14.1%,15.4%,-1.5%,-4.4%
CCN1C(=O)NC(=O)/C(=C\c2cn(CC(=O)N3CCCCC3C)c3ccccc23)C1=O (stereo not drawn),.,.,.,11.5%,1.6%,?
Cc1ccc(N2C(=O)NC(=O)/C(=C\C=C\c3ccco3)C2=O)cc1C,?,12.6µM*,-13.8%,-70.8%,?,1.5µM*
SMILES,Tau fibril FP,Tau ThT inhib,Tau fluor cs,Sfp inh,VDR inhibitor,PLK1 PBD block
O=C(N/N=C/c1c(O)n(Cc2ccc(F)cc2)c(=O)[nH]c1=O)c1ccccc1,0.7%,?,-24.1%,24.4%,-10.1%,5.1%
CCN1C(=O)/C(=C\c2ccc([N+](=O)[O-])s2)C(=O)NC1=S,?,3.55µM*,?,10µM*,.,.
Nc1nnc(Sc2ncccc2[N+](=O)[O-])s1,1.9%,?,-8.6%,-1.5%,-23.3%,9.47µM*
Cc1ccc2c(c1)=C/C(=C\c1c(O)[nH]c(=S)[nH]c1=O)C(=O)N=2,?,?,-13.1%,7.08µM*,.,.
CCN1C[C@@]2(COC(=O)c3ccccc3N3C(=O)CC(C)C3=O)CC[C@H](OC)[C@]34C5C[C@@H]6[C@@H](OC)C[C@@](O)(C5[C@H]6OC)[C@@](O)(C13)[C@@H](OC)C24 (stereo partly drawn),0.3%,1.5%,1.4%,15.8%,-0.4%,.
CC1=CC[C@@H]2[C@@H](C1)c1c(O)cc(CC#CCCCNS(C)(=O)=O)cc1OC2(C)C,9.0%,?,?,17.9%,.,.
CN1C(=O)/C(=C/C=C/c2ccco2)C(=O)NC1=S,?,.,?,12.6µM*,?,?
CN1CCN(c2ccc(/C=C3\C(=O)NC(=S)N(c4cccc(Br)c4)C3=O)o2)CC1,-13.9%,15.8µM*,-18.7%,9.5%,?,104.5%
O=C(O)CN1C(=O)CN=C(c2ccccn2)c2cc(Cl)ccc21,-5.7%,-7.8%,-8.6%,50.1µM*,9.9%,1.6%
Cc1ccc(C=C2C(Cl)=C(Cl)C(Cl)=C2Cl)cc1,?,15.8µM*,?,?,?,11.9µM*
C#CCOc1cc(C2C3=C(COC3=O)Nc3cc4c(cc32)OCO4)ccc1OC (stereo not drawn),-4.5%,-6.9%,?,25.1%,-0.5%,-12.2%
O=C(Cn1c(=O)oc2cc(S(=O)(=O)N3CCCC3)ccc21)Nc1cccc(C(F)(F)F)c1,?,1.1%,-23.5%,2.3%,1.5%,-7.7%
O=C(Oc1ccc(Cl)cc1)N1CCOCC1,.,.,.,6.5%,79.4µM*,10.6µM*
CC(C)[C@@]1(NC(=O)[C@@H]2C[C@H]3c4cccc5[nH]cc(c45)C[C@@H]3N(C)C2)O[C@@]2(O)[C@H]3CCCN3C(=O)[C@H](Cc3ccccc3)N2C1=O,-0.1%,?,12.6µM*[quencher],7.6%,-14.7%,.
CN(C)CC(C(=O)Cc1ccccc1)c1ccccc1 (stereo not drawn),.,.,.,.,35.5µM*,-8.6%
NCC(CP(=O)(O)O)c1ccc(Cl)cc1 (stereo not drawn),-8.4%,?,-7.2%,6.7%,-11.3%,.

# Bioassay records as filed in PubChem BioAssay.
